RE007 growth inh = less growth of the S. pombe RE007 Vpr strain | S. pombe RE007 Vpr strain, BacTiter-Glo ATP luminescence, 24 h | 360,000 compounds, 0.21% hits | Potency, µM (series often up to 92.2 µM), for the others: at the top dose activity change, negative = less growth, actives largely listed as inhibitors | AID 651644; active = well fitted falling curve with a large enough effect; inconclusive = small, poorly fitted or top-dose-only effect; inactive = no such curve, though single readings can be large or run the other way; also: potency is read from the fitted curve at half-maximal effect; % is scaled to controls: 0 for no effect and ±100 for the full control effect; nearly all actives have a fitted effect of over 50% in size
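Fission yeast strain RE007, carrying one chromosomally integrated HIV-1 vpr copy, was seeded at OD 0.01 in PMG+AL medium with 23 nL pinned compound. After 24 h at 30 °C and 99% humidity, viability was read by BacTiter-Glo luminescence.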
LmPK inhibitor = LmPK (Leishmania mexicana) enzyme inhibition | purified LmPK, Kinase-Glo ATP luminescence, 1 h | 290,000 compounds, 0.37% hits | Potency, µM (series often up to 57.5 µM), for the others: at the highest dose activity change, negative = inhibition, actives largely listed as inhibitors | Q27686 | AID 1721; also: potency is read from the fitted curve at half-maximal effect; % is scaled to controls: 0 for no effect and ±100 for the full control effect
Target sequence (Q27686 whole entry, looked up): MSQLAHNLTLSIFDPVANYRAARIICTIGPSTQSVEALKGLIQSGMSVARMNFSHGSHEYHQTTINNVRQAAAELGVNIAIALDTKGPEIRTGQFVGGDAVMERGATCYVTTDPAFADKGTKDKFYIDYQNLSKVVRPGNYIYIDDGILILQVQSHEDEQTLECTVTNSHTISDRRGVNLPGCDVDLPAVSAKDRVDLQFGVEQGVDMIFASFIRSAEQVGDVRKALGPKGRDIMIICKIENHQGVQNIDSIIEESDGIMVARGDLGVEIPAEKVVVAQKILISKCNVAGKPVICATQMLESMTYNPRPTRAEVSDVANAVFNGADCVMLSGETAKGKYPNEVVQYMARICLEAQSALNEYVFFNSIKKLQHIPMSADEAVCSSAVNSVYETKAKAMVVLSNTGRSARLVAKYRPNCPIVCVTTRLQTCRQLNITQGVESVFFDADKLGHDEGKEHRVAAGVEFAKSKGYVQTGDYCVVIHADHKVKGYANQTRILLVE
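Purified LmPK (0.1 nM) converted ADP (0.1 mM) to ATP with PEP (0.5 mM) in imidazole buffer pH 7.2 with KCl and MgCl2, 1 h at room temperature. ATP was read by Kinase-Glo luminescence; data normalized to uninhibited and no-enzyme controls.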
Cycloheximide cs = counter-screen for Shiga toxin inhibitors: cycloheximide protein synthesis inhibition | AID 2314 | max response, % | cell reporter, cycloheximide protein synthesis inhibition counterscreen | 300,000 compounds, 12% hits; in the data active = max response mostly above about 13%, no sharp cut-off; inactive = mostly below about 14%; also: read at 38.3 µM for the half of the compounds with a filed dose; 0% is about no effect
Tb PYK inh = T. brucei pyruvate kinase inhibition; Q57TT1; TbPYK enzyme, Kinase-Glo Plus ATP luminescence, 45 min; Potency, µM (highest dose often 76.8 µM), inactives show at the top dose activity, negative = inhibition, hits mostly inhibitors; 410,000 compounds, 0.12% hits; AID 624173; also: potency is read from the fitted curve at half-maximal effect; % is scaled to controls: 0 for no effect and ±100 for the full control effect; nearly all actives have a fitted effect of over 50% in size
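Luminescent Kinase-Glo Plus end-point after 45 min room-temperature reaction of T. brucei pyruvate kinase started with 130 uM ADP (final). Buffer TEA 50 mM pH 7.2 with KCl, MgCl2, BSA, Tween-20; titration-based qHTS with fitted concentration-effect curves.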
Shiga inhibitor = blocks Shiga toxin action in Vero cells | Vero cells, Shiga toxin protein synthesis inhibition reporter | inhibition, % at 38.7 µM | 290,000 compounds, 9.2% hits | AID 2315; in the data active = inhibition mostly above about 28%, no sharp cut-off; inactive = mostly below about 43%; also: 0% is about no effect
FBPA Giardia inh = Giardia lamblia aldolase inhibition; Potency, µM (series often up to 59.6 µM), without a hit: at the highest dose activity, negative = inhibition, most hits filed as inhibitors; A8B2U2; AID 2451; 290,000 compounds, 0.71% hits; purified Giardia FBPA; also: potency is read from the fitted curve at half-maximal effect; % is scaled to controls: 0 for no effect and ±100 for the full control effect; nearly all actives have a fitted effect of over 55% in size
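40 nM FBPA preincubated 10 min at RT with compound (up to 57.5 uM final), then substrate plus GAPDH/TPI/NAD/arsenate coupling and diaphorase/resazurin added. Fluorescence read after 20 min at RT, 525/598 nm.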
An asterisk follows results filed as active; u = inconclusive; x = no result shown. Only a selection was taken, and hits are over-represented in it overall. Unless noted, calls follow the shape of the dose curve; as a rule, active = well fitted curve in the direction sought with a large enough effect; inconclusive = small, poorly fitted or top-dose-only effect, or another doubt; inactive = no such curve, though single readings can be large; an effect the other way counts as inactive or inconclusive.

SMILES | RE007 growth inh | LmPK inhibitor | Cycloheximide cs | Tb PYK inh | Shiga inhibitor | FBPA Giardia inh
COc1ccc(C2=NN(c3ccccc3)C(c3ccc(OC)c(OC)c3)C2)cc1 (centres undefined) | 7% | -1% | 20* | 6% | 46* | 10%
O=C(NCCc1ccccc1)c1cnc(Cl)c(Cl)c1 | 15% | -9% | 31* | -5% | 105* | 0%
COc1ccc(-c2cn(-c3ccccc3)c(=S)[nH]2)cc1OC | 9% | -13% | 25* | u | 75* | 8%
Cc1nc(NCc2ccccc2)c2nc(-c3ccccc3)n(CCN3CCOCC3)c2n1 | x | x | x | x | x | -2%
Cc1cc(=O)oc2cc(NC(=O)[C@H](CCCCN)NC(=O)[C@H](CC3CCCCC3)NC(=O)OCC3c4ccccc4-c4ccccc43)ccc12 | x | x | -7 | x | -11 | -4%
CC(C)n1ncc(N2CCOCC2)c(Cl)c1=O | 4% | 4% | 14* | 7% | 8 | 5%
Nc1c(C(=O)Nc2ccc(Cl)c(Cl)c2)sc2nc(-c3cccnc3)ccc12 | x | 2% | -2 | x | -5 | 7%
CCc1ccc(CNC(=O)Cc2c(C(=O)O)c(C)cn2C)cc1 | x | x | x | -4% | x | x
CCOc1ccc2nc(/N=C/c3nc(-c4ccc(Br)cc4)oc3O)sc2c1 | -5% | 2% | 6 | 1% | 1 | 6%
CSc1nsc(NC(=O)Cc2ccccc2)n1 | -11% | -1% | 46* | 13% | 86* | 0%
Cn1nnnc1SCc1ccc(C(=O)Nc2nccs2)cc1 | -3% | -7% | 37* | 3% | 51* | 0%
Cc1cc(C)n(CC(=O)Nc2cc(F)ccc2F)c(=O)c1C#N | x | x | x | -3% | x | x
Cc1ccc(Cn2ccc(C3CC3)n2)cc1 | 2% | 1% | 62* | 1% | 52 | 2%
C/C(=N\N=C\c1ccccc1)c1nnn(-c2nonc2N)c1C | 2% | 5% | 19* | 0% | 41 | 4%
O=C(c1ccncc1)N1CCC2(CC1)CN(c1ccccc1)C2 | x | x | x | 1% | x | -19%
CCSc1ncc(Cl)c(C(=O)Nc2sc(C(C)=O)c(C)c2C(=O)OC)n1 | x | x | x | 1% | x | x
O=C(O)c1cccc(S(=O)(=O)Nc2ccc3[nH]c(=O)[nH]c3c2)c1 | 5% | 10% | -1 | -2% | 31 | u
Cc1cc(NC(=S)NC(=O)CC(C)C)ccc1Br | -2% | 6% | 32* | -7% | 115* | 1%
Cc1ccccc1NC(=O)c1ccccc1NC(=O)c1ccco1 | -2% | -2% | 1 | 1% | -7 | 0%
Cc1ccc(NC(=O)CCc2c(C)nn(-c3ccc(N4CCCCC4)nn3)c2C)cc1C | -10% | 1% | 43* | 1% | 70* | 6%
Nc1ccccc1SCC(=O)Nc1ccc2c(c1)OCO2 | 5% | -9% | 23* | -5% | 73* | x
Cc1ccc(OCC(=O)O/N=C(\N)c2cccnc2)cc1 | -16% | 4% | 23* | 4% | 68* | -1%
O=C(COC(=O)c1ccccc1NCc1ccco1)Nc1ccc2c(c1)OCO2 | -18% | -1% | 27* | -4% | 62* | 1%
Cc1cc(C(=O)NNC(=O)Nc2ccc(Cl)cc2)no1 | -2% | 2% | 0 | 3% | 17 | 3%
O=C(CCCc1ccccc1)NCCc1ccccc1 | 3% | -1% | 45* | -3% | 84* | 14%
CCn1c(C)c(C)c2cc(C(=O)NCCc3ccco3)ccc21 | -7% | 9% | 16 | 4% | 36* | -2%
CCOc1ccc(N=C(/C(C(=O)C(=O)N2CCOCC2)=C(/O)c2ccccc2)c2ccccc2)cc1 | -20% | 1% | 47* | 0% | 62* | -25%
Cn1c(=O)n(C)c2cc(NC(=O)c3ccccc3)ccc21 | -14% | x | x | 1% | x | x
CC(=O)c1cccc(NC(=O)c2ccc3c(c2)OCO3)c1 | -5% | 0% | 52* | -15% | x | 8%

Assay outcomes deposited in PubChem by National Center for Advancing Translational Sciences (NCATS).
